# Shown are actives, neighbours in structure and some others; about 4.3% of the full set was active somewhere.
# uPA surface inh: qHTS for Inhibitors of Cell Surface uPA Generation. cell surface uPA generation assay, qHTS. Potency, µM (top dose mostly 38.3 µM), for the others: at the highest dose activity change, negative = inhibition, actives largely listed as inhibitors. actives 0.31% (n = 330,000); active = well fitted inhibition curve with a large enough effect; inconclusive = small, poorly fitted or top-dose-only effect; inactive = no such curve, though single readings can be large or run the other way; tested in mouse RAW 264.7 cells; note: potency is the fitted concentration of half-maximal effect; % is set by controls: 0 for no effect and ±100 for the full control effect; nearly all actives have a fitted effect of over 55% in size
# SW480 rereplic: A quantitative high throughput screen for small molecules that induce DNA re-replication in SW480 colon adenocarcinoma cells | AID 624297, 2012 | SW480 DNA re-replication, Hoechst DNA content imaging, 48 h | Potency, µM (top dose mostly 46.1 µM), without a hit: top-dose re-replication activation, most hits filed as activators | actives 1.8% (n = 340,000); note: potency is the fitted concentration of half-maximal effect; % of control where 0% means no effect; nearly all actives have a fitted effect of over 55% in size
#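 Image-based read-out: total Hoechst fluorescence of nuclei (405 nm excitation, 500-530 nm emission), with hits raising the fraction of high-intensity nuclei. SW480 colon cells incubated 48 hr with compounds at 37 C.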
# Giardia killer: Small Molecules that selectively kill Giardia lamblia: qHTS; Giardia lamblia trophozoite viability; activity change, % at 7.66 µM, hits read low; actives 0.15% (n = 340,000); AID 540267, 2011; in the data active = activity change below about -80%; inconclusive = between about -30% and that limit;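 note: parasites exposed to compound for two days anaerobically before the ATP read; % is set by controls: 0 for no effect and ±100 for the full control effect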
#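 Giardia lamblia trophozoites (100 cells/well) were incubated with compounds for 48 h at 37 deg C under anaerobic conditions. Viability was read as ATP content by one-step luminescence after 15-30 min at room temperature.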
# MCF10A rereplic: A quantitative high throughput screen for small molecules that induce DNA re-replication in MCF 10a normal breast cells; MCF 10A DNA re-replication, Hoechst nuclear intensity, 48 h; Potency, µM (titrated, usually from 46.1 µM), for the others: at the highest dose activity, positive = re-replication, actives largely listed as activators; actives 2.9% (n = 350,000); AID 624296, 2012; note: potency is the fitted concentration of half-maximal effect; % of control where 0% means no effect; nearly all actives have a fitted effect of over 50% in size
# * hit, by the source's call; ? = inconclusive; · = no result shown. Unless noted, calls come from the whole dose curve; as a rule, active = well fitted activation curve with a large enough effect; inconclusive = small, poorly fitted or top-dose-only effect; inactive = no such curve, though single readings can be large or run the other way.
SMILES,uPA surface inh,SW480 rereplic,Giardia killer,MCF10A rereplic
O=C(COC(=O)c1cc(=O)[nH]c2ccccc12)NCc1ccccc1,9%,-11%,-2,-3%
O=C(COc1ccc(S(=O)(=O)N2CCOCC2)cc1Cl)NC1CCCCC1,1%,3%,-11,2%
CC(C)c1ccc(NC(=S)NCCc2c[nH]c3ccccc23)cc1,5%,38%,-10,15µM*
COCCCNC(=O)/C(C#N)=C/c1c(N2CCN(C)CC2)nc2c(C)cccn2c1=O,-7%,?,6,?
COc1cccc2c1N(C)C(=O)CC21C=CC(=O)C=C1,·,·,13,·
Cc1ccc(CNc2oc(COc3ccccc3Cl)nc2C#N)cc1,5%,12µM*,-4,4.1µM*
CC(C)c1ccc(NC(=O)C2CCN(c3ncnc4c3nc3n4CCCCC3)CC2)cc1,1%,?,-24,16µM*
CCN1CCN(c2ccc(S(=O)(=O)N3CCCCC3)cc2NC(=O)c2ccc([N+](=O)[O-])s2)CC1,-6%,13µM*,?,?
S=C(Nc1ccc(Cl)c(Cl)c1)NC1CCCCC1,·,3.3µM*,22,80%
O=C1NC2(CCCCCC2)C(=O)N1Cc1cccc([N+](=O)[O-])c1,6%,?,-20,19%
O=C(CSc1ncccc1C(=O)Oc1ccccc1Cl)Nc1ccccc1Cl,·,·,-10,·
COc1ccc(-c2sc3ccc(-c4ccc5c(c4)OCO5)cc3c2-c2ccc(OC)nc2)cc1,-2%,-11%,13,17%
Cc1[nH][nH]c(=O)c1C(c1ccc(-c2cccc(C(=O)O)c2)o1)c1c(C)[nH][nH]c1=O,0%,-15%,-6,3%
CN1CCN(S(=O)(=O)c2ccc(N3CCN(C(c4ccccc4)c4ccccc4)CC3)nc2)CC1,4%,11%,-11,?
COc1cc(CC(=O)Nc2cc(S(=O)(=O)N3CCOCC3)ccc2N2CCCC2)cc(OC)c1OC,-4%,14%,10,14%
N#Cc1nc(-c2ccc(OCc3ccccc3Cl)cc2)oc1N1CCC(C(N)=O)CC1,·,·,-7,·
Cc1cc(NC(=O)CSc2nnnn2C)n(-c2ccccc2)n1,-11%,4.1µM*,-10,6.5µM*
O=C1c2ccc(-c3ccc(F)cc3OCc3ccccc3)cc2S(=O)(=O)c2cccc(C(=O)N3CCCC3)c21,-15%,0%,28,?
COc1ccc(NC(=O)CCC(=O)N/N=C/c2ccc([N+](=O)[O-])s2)cc1,-6%,29%,6,28%
COc1ccccc1C1CN(c2ccccc2)N=C1c1cccs1 (stereo unspecified),-5%,19%,3,9%
CC1(c2nnc(-c3ccccc3)o2)CC(c2ccc(Cl)cc2)=NO1 (stereo unspecified),-2%,-3%,17,27%
Nc1nn(-c2ccccc2)c(N)c1N=Nc1ccccc1,5µM*,5.2µM*,1,5.8µM*
CCS(=O)(=O)N1CCN(C(=O)c2ccco2)CC1,-6%,17%,12,8.2µM*
Cc1ccc(NC2=Nc3ccccc3N3C2=Nc2c(c(C)nn2-c2ccccc2)C3c2ccc(O)c(O)c2)cc1 (stereo unspecified),-1%,9.2µM*,10,?
O=C(Nc1ccc2c(c1)OCCO2)c1ccc2nccnc2c1,?,1%,?,7.3µM*
SMILES,uPA surface inh,SW480 rereplic,Giardia killer,MCF10A rereplic
COc1ccc(NC(=O)C(=O)N2N=C3CCCCC3C2(O)C(F)(F)F)cc1 (stereo unspecified),10%,-2%,2,12%
Cc1cc(C(=O)NCCN2CCN(c3cccc(Cl)c3)CC2)n(-c2ccccc2)n1,?,8.2µM*,0,26µM*
COc1cc([C@H]2c3cc4c(cc3[C@@H](O[C@H]3O[C@H]5CO[C@@H](C)O[C@H]5[C@@H](O)[C@@H]3O)[C@@H]3COC(=O)[C@H]23)OCO4)cc(OC)c1O,·,1.5µM*,·,?
Cc1ccc(N(CCC#N)C(=O)CCl)cc1C,-17%,7.3µM*,0,23µM*
O=C(COc1ccc(F)cc1Br)NCc1nnc2ccccn12,-3%,0%,-7,0%
COc1ccc(S(=O)(=O)N2CCC(C(=O)NC3CCCCC3)CC2)cc1C,-1%,-8%,-1,-2%
Cc1ccccc1C(=O)NC(=S)Nc1ccccc1C(F)(F)F,2%,9%,-1,-1%
Cc1ccc(Sc2c(O)c3ccccc3n(C)c2=O)cc1,7%,-270%,0,-1%
Cc1cc(C)cc(NC(=O)c2ccc([N+](=O)[O-])o2)c1,-19%,?,-95*,3.3µM*
O=C(Nc1ccc(Cl)cn1)c1ccc([N+](=O)[O-])o1,-13%,2.9µM*,?,12µM*
Cc1ccc(NC(=O)c2cccc(NC(=O)/C=C/c3ccco3)c2)cc1C,-12%,4%,-9,?
O=[N+]([O-])c1ccc2c(c1)C(=NO)c1cc(Cl)c(Cl)cc1-2,-2%,-1%,-4,1%
O=[N+]([O-])c1ccc(NC(=S)NCc2ccc(F)cc2)cc1,-4%,?,-11,16µM*
Cc1ccc(-c2cc(-c3cccc(F)c3)n[nH]2)c(O)c1,1%,9%,21,?
CC1CN(C(=O)CSc2nc(N)cc(N)n2)CC(C)O1 (stereo unspecified),11%,0%,-2,6%
COc1ccc(C(=O)NCCn2cc(SCC(=O)NCC3CCCO3)c3ccccc32)cc1OC (stereo unspecified),1%,-5%,-14,2%
CCOC(=O)C1(Cc2cccc(Cl)c2)CCCN(C(=O)c2ccoc2C)C1 (stereo unspecified),1%,16µM*,-4,?
O=C(NN=Cc1ccc(N2CCOCC2)s1)c1ccc([N+](=O)[O-])cc1,3%,-28%,-17,1%
COc1ccc(Cn2c(O)c(C=Nc3ccc(O)cc3)c3ccccc3c2=O)cc1,9%,?,-20,6.5µM*
O=C(C[C@@H]1C/C=C\C[C@H](Cc2ccc(F)cc2)C(=O)OCCNC1=O)N[C@H](CO)Cc1ccccc1,-7%,-3%,22,-7%
O=C1N/C(=C\c2ccc(O)cc2)C(O)=C1C=NCc1ccccc1,-11%,1%,2,10µM*
CCOC(=O)c1cc(C)sc1NC(=O)c1ccc(Cl)s1,2%,1%,-1,3.3µM*
CCn1c(SCC(=O)N2CCN(c3ccccc3)CC2)nnc1-c1c[nH]c2ccccc12,7.9µM*,?,-9,16%
COCO[C@H]([C@@H](C)C=C(Br)Br)[C@@H](C)COCc1ccc(OC)cc1,·,·,-10,·
COc1ccc(CN(C(=O)CSc2nnc(-c3c[nH]c4ccccc34)o2)c2ccc(F)cc2)cc1OC,-2%,7%,5,4.1µM*
COc1ccc(-c2nn(-c3ccccc3)cc2/C=N/O)cc1OC,-3%,?,-15,16µM*
CCN(CC)C(=O)Oc1ccc2c(=O)c(-c3ccc(OC)cc3)coc2c1,-11%,?,-3,13µM*
COc1ccccc1N1CCN(S(=O)(=O)c2ccc3c(c2)NC(=O)C(C)C(=O)N3)CC1 (stereo unspecified),-1%,14%,7,9%
COc1ccc(NC(=O)CN(C)CC(=O)NCCc2ccc(F)cc2)cc1,4%,-9%,9,3%

# Source: PubChem BioAssay (National Center for Advancing Translational Sciences (NCATS))
